# Results reported in PubChem BioAssay.
# Activity calls are given as the source filed them.
# Assay: E. coli growth modulation, two-sided OD650, primary screen, E. coli filamentation project, strain DRC41, 24 h (AID 1093);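 further: MC1000 strain lacking acrAB efflux and sulA so SOS filamentation is blocked; test concentration not given here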
# Conditions: OD650, 24 h, higher = more signal, called active from +8 up or from −8 down
row,Structure (SMILES),z-score
1,CCCCC(=O)N(Cc1ccccc1F)[C@@H]1CC(C(=O)NCCO)=C[C@H](Oc2c(I)cc(CO)cc2OC)[C@H]1O,0.772 (inactive)
2,COc1ccc([Si](C)(C)[C@H]2[C@H](CCO)O[C@@]3(C(=O)N(Cc4cccc(N5C(=O)c6cccc7cccc5c67)c4)c4ccccc43)[C@@H]2C)cc1,0.879 (inactive)
3,CC(C)C(CO)N1C(=O)[C@@H]2[C@H]3C(=O)OCC=C[C@H]3OC23C=CCN(c2ccc4ccccc4c2)C(=O)[C@@H]13 (stereo partly specified),0.0732 (inactive)
4,CCOC(=O)C[C@H]1[C@H](OC(=O)c2ccccc2-c2ccccc2)[C@@H](NC(=O)c2ccc(-c3ccccc3)cc2)c2cc(OCCCO)ccc2N1C(=O)c1ccccc1,1.04 (inactive)
5,CN(C)CCCC[C@@H]1NC(=O)[C@@H]2C[C@H](C(=O)NCCCCCCN)[C@H](c3ccc(O)cc3)N2C1=O,-0.47 (inactive)
6,CN1C(=O)C2C(C1=O)C1C=C(c3ccc(CO)cc3)C2C(C2CC2)N1Cc1sc2ccccc2c1Cl (stereo unspecified),0.204 (inactive)
7,O=C1C2C=CC(C(O)c3ccc(B(O)O)cc3)N(Nc3ccc([N+](=O)[O-])cc3)C2C(=O)N1c1ccccc1 (stereo unspecified),-0.465 (inactive)
8,CCCNC(=O)[C@@]1(C)c2ccccc2C(=O)N(Cc2ccc(OC(F)(F)F)cc2)[C@H]1c1ccc(CO)cc1,0.922 (inactive)
9,[N-]=[N+]=NCc1ccccc1[C@H]1OC(c2ccc(OCCCO)cc2)=N[C@@]1(Cc1ccccc1)C(=O)O,-0.395 (inactive)
10,CCCC[C@@H]1C[C@H]1[C@@H](NC(=O)c1ccccc1)c1ccc(-c2ccccc2)cc1,-0.947 (inactive)
11,C=C(CCCC)/C(=C/C[C@H](OC(C)=O)c1ccc(CO)o1)c1cc(C(=O)OC)ccc1OC,1.05 (inactive)
12,COc1ccc([Si](C)(C)[C@@H]2[C@@H](CC(=O)N3Cc4ccccc4C[C@H]3CO)O[C@]3(C(=O)N(Cc4cccc(N5C(=O)COc6ccccc65)c4)c4ccccc43)[C@H]2C)cc1,2.33 (inactive)
13,C=C(C)[C@@H]1CC=C(C(O)C2C=CC3C(=O)N(Cc4ccccc4)C(=O)C3N2n2cnnc2)CC1 (stereo partly specified),-0.0792 (inactive)
14,C=C(C(=O)CC[C@@H](OC(C)=O)c1ccc(OCCO)cc1)C(C)C,0.278 (inactive)
15,COc1ccc(C(=O)Nc2cccc(CN3C(=O)[C@@]4(O[C@@H](CC(=O)N5Cc6ccccc6C[C@H]5CO)[C@H]([Si](C)(C)c5ccc(OC)cc5)[C@H]4C)c4ccccc43)c2)cc1,-0.209 (inactive)
16,CC[C@@H]1C=C(C(=O)O)[C@H](c2ccc(C(C)C)cc2)N1S(=O)(=O)c1ccc(C)cc1,-0.29 (inactive)
17,[N-]=[N+]=NCc1ccccc1C[C@]1(C(=O)NCC(O)CO)COC(c2ccc(OCCCO)cc2)=N1 (stereo partly specified),1.34 (inactive)
18,[N-]=[N+]=Nc1ccccc1[C@@H]1OC(c2ccc(OCCCO)cc2)=N[C@]1(CCS(=O)(=O)c1ccccc1)C(=O)N1CCCCC1,0.106 (inactive)

row,Structure (SMILES),z-score
1,O=C1OCCC/C=C\[C@H]2OC34C=CCN(Cn5nnc6ccccc65)C(=O)[C@H]3N(CCCO)C(=O)[C@@H]4C12 (stereo partly specified),0.123 (inactive)
2,C=CCC(OC(C)=O)[C@@H]1[C@@H](N(Cc2cc3ccccc3o2)C(=O)c2cccc3ccccc23)c2cc(OCCCO)ccc2N1C(=O)Cc1ccc(OC)cc1 (stereo partly specified),-0.829 (inactive)
3,Cc1ccc(N2C(=O)c3ccccc3[C@@H](C(=O)NCC(C)C)[C@@H]2c2ccc(CO)cc2)nc1,0.409 (inactive)
4,COCCOC(=O)N1C(=O)[C@@]2(c3ccccc31)[C@H](c1ccc(O)cc1)N1[C@H](c3ccccc3)[C@H](c3ccccc3)OC(=O)[C@H]1[C@@H]2C(N)=O,-0.29 (inactive)
5,CN(C)CCCC[C@@H]1NC(=O)[C@@H]2C[C@H](C(=O)NCCCCCN)[C@H](c3ccc(O)cc3)N2C1=O,0.0706 (inactive)
6,COCCOC(=O)N1C(=O)[C@@]2(c3cc(C#CCCO)ccc31)[C@H](C(=O)NC[C@H](O)c1ccccc1)[C@H]1C(=O)O[C@H](c3ccccc3)[C@H](c3ccccc3)N1[C@@H]2c1ccc(OCCO)cc1,2.17 (inactive)
7,O=C1C2C=CC(C(O)C3CC=CCC3)N(n3cnnc3)C2C(=O)N1Cc1ccccc1 (stereo unspecified),-1.09 (inactive)
8,CC(C)C(O)C1C=CC2C(=O)N(C)C(=O)C2N1N1CCCCC1 (stereo unspecified),-1.46 (inactive)
9,COC(=O)[C@@]1(Cc2ccc(F)cc2)[C@H]2c3cc(C(=O)N4CCCC4)n(CCc4ccc(OC)c(Br)c4)c3C[C@H]2CN1C(=O)c1ccccc1,-0.224 (inactive)
10,COCCOC(=O)N1C(=O)[C@@]2(c3cc(C#CC4=CCCCC4)ccc31)[C@H](C(=O)N1CCN(c3ncccn3)CC1)[C@H]1C(=O)O[C@H](c3ccccc3)[C@H](c3ccccc3)N1[C@@H]2c1ccc(OCCO)cc1,0.0301 (inactive)
11,O=C1OCC=C[C@H]2OC34C=CCN(CCN5CCOCC5)C(=O)[C@H]3N(CCCCCCO)C(=O)[C@@H]4[C@@H]12 (stereo partly specified),-0.608 (inactive)
12,NC(=O)[C@]1(Cc2ccccc2)N=C(c2ccc(OCCCO)cc2)O[C@@H]1c1ccccc1,-0.351 (inactive)
13,COc1ccccc1CN1C(=O)c2ccccc2[C@](Cc2ccccc2I)(C(=O)NCc2ccccc2)[C@@H]1c1ccc(CO)cc1,0.106 (inactive)
14,CCCCN1CC=CC23O[C@@H]4C=CCCOC(=O)C4[C@H]2C(=O)N(CCCO)[C@@H]3C1=O (stereo partly specified),1.02 (inactive)
15,CC(C)NC(=O)[C@@]1(c2ccc([N+](=O)[O-])cc2)CC(=O)N(C(C)C)[C@@H]1c1ccc(CO)cc1,1.26 (inactive)
16,O=C1NC(=O)C2C1C=CC(C(O)c1cccs1)N2Nc1ccccn1 (stereo unspecified),-0.248 (inactive)
17,CN(C)CCCCNC(=O)[C@@H]1C[C@@H]2C(=O)N[C@@H](CCCCN)C(=O)N2[C@@H]1c1cccc(OCCO)c1,-0.285 (inactive)
18,C=CC[C@]1(C(=O)O)N=C(c2ccc(OCCCO)cc2)O[C@H]1c1ccccc1CN=[N+]=[N-],0.143 (inactive)
